# Reference: PubChem BioAssay
# Where “and” joins values, the source holds several entries; their conditions need not be identical. Identical values can stand only once. Calls of active or inactive are those of the source.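 How the source made its calls, unless noted: active means inhibition at or above 50% relative to wild type and mutant plate controls; inactive means inhibition below 50%.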
# How the values were obtained:
# [1] = inhibitors of TNFa-induced NFkB p65 translocation, primary screen, imaging, HUVEC, MLSMR starter and 10KST1 sets (AID 438;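 active means inhibition above 20% together with a positive visual image hit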;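 further: compound added about 3h40 before a 20 min TNFalpha stimulation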;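 on inhibition: signal is the nuclear over cytoplasmic p65 intensity ratio per well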); conditions: HUVEC TNFa-induced p65 nuclear translocation; cell count: measured here: nuclei count (cytotoxicity indicator), at 2.08 µM; inhibition: at 2 µM, stronger effect = higher value, 0% TNFa-plus-vehicle, 100% no-TNFa wells
# [2] = inhibitors of mutant huntingtin aggregation, primary screen, imaging, exon1htt(103Q)mCFP cells, high-content imaging (AID 483;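 active means visual image review flags a hit and inhibition of aggregation exceeds 20%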;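 further: compound exposure lasted 3 days before fixation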;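 on nuclei count: percent of the per-plate median nuclei count of sample wells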); conditions: exon1htt(103Q)mCFP cell line, aggregate imaging, at 2 µM; inhibition of aggregation: stronger effect = higher value; nuclei count: measured here: cell count, toxicity
# [3] = inhibitors of E-selectin induction by TNFa, primary screen, imaging, HUVEC, immunofluorescence, MLSMR starter and 10KST1 sets (AID 487;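 active means visually confirmed hit in the image check and inhibition above 20%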;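 on inhibition: signal is fraction of cell area covered by stained E-selectin grains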;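 on nuclei count: 100% = median nuclei count of all wells on the same plate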); conditions: HUVEC TNFalpha-induced E-selectin immunofluorescence imaging, at 2 µM; inhibition: stronger effect = higher value; nuclei count: measured here: cell number, toxicity
# [4] = DUSP6 inhibitors restoring Erk phosphorylation by chemical complementation, primary imaging in DUSP6-transfected HeLa (AID 609;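 active means compounds giving at least 50% inhibition in the cell-based MKP-3 phosphatase rescue imaging test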;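 on inhibition: phospho-Erk level distribution per well compared with pooled transfected vehicle control wells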); conditions: HeLa MKP-3 transfected, phospho-Erk imaging KS statistic, at 10 µM, cells stimulated with TPA for 15 min
# [5] = molecular target: Dual specificity protein phosphatase 6 (Homo sapiens) (UniProt Q16828); assay: as above; conditions: HeLa MKP-3 transfected, phospho-Erk imaging KS statistic; at 10 µM; stronger effect = higher value; cells stimulated with TPA for 15 min
# [6] = molecular target: Voltage-gated potassium channel subunit beta-2 (Rattus norvegicus) (UniProt P62483); assay: KvBeta enzyme negative modulators, primary screen, biochemical, NADPH fluorescence (AID 622;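 active means fluorescence slope higher than the sample average by over 3 SD, cut at about -0.22 in these data, passing the limit was not always enough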;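 further: slope of raw intensity against log time taken from 70 to 1610 s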); conditions: recombinant KvBeta, 4-cyanobenzaldehyde reduction, at 10 µM, stronger effect = higher value
# [7] = molecular target: Voltage-gated potassium channel subunit beta-2 (Rattus norvegicus) (UniProt P62483); assay: KvBeta positive modulators, primary screen, biochemical, NADPH fluorescence (AID 623;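 active means NADPH fluorescence slope more negative than the mean of all samples by about 3 SD, 99.7% confidence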;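 further: fluorescence intensity change per second fitted from 20 to 320 s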); conditions: Recombinant KvBeta, NADPH fluorescence decrease slope, 10 min; at 10 µM; stronger effect = lower value
# [8] = molecular target: Alpha-2C adrenergic receptor (Homo sapiens) (UniProt P18825); assay: modulators of alpha2C/GIRK thallium flux, primary screen, cell-based, HEK293 alpha2C/GIRK1/2 (AID 624;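 active means fluorescence slope after compound addition differing from the mean of all screened samples at 99.7% confidence, in either direction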;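 further: slope of fluorescence ratio to pre-addition baseline per second over 15 to 24 s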); conditions: thallium flux BTC fluorescence, at 10 µM, actives lie on both sides
# [9] = inhibitors of larval lipid processing in zebrafish, primary screen, whole organism, PED6 fluorescence, gall bladder and intestine (AID 686;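 active means a full or partial loss of lipid-probe fluorescence in the fish gall bladder, intestine or both, judged by eye; inactive means no fluorescence loss, or compound toxic to the fish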;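 further: larvae 5 to 7 days old with five fish per well; signal comes from phospholipase A2 cleavage of quenched PED6 carried via bile; overnight exposure to compound and PED6 before scoring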); conditions: Zebrafish larvae PED6 lipid processing, fluorescence scoring; screened at 20 µM (by protocol)
# [10] = inhibitors of Chlamydomonas gravitaxis, primary screen, whole organism, Chlamydomonas reinhardtii, WT vs cilia-less mutant, absorbance, 96-well (AID 463189); conditions: OD600 absorbance, 2 days, at 10 µM, stronger effect = higher value;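 further: 0% = wild type cc124 cells in DMSO and 100% = ciliumless bld1 mutant cells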
# [11] = inhibitors of Sendai virus-induced IRF3 signaling, primary screen, TLR/RLR signaling modifier project, cell-based, Sendai virus stimulus, luciferase, 10K MLSCN set (AID 602276;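 active means inhibition at or above 50% at 10 µM; inactive means inhibition below 50%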;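 further: firefly luciferase from ISG56 promoter only with Renilla not read in this screen; 0% = Sendai virus plus DMSO and 100% = medium plus DMSO without virus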); conditions: HEK293 RL24 IRF3 luciferase reporter, at 10 µM, stronger effect = higher value
# [12] = inhibitors of poly I:C-induced TLR3 signaling, primary screen, cell-based, poly I:C stimulus, luciferase, 10K MLSCN set (AID 602277;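 active means inhibition of the reporter signal at or above 50%; inactive means inhibition below 50%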); conditions: HEK293-TLR3 RL24 IRF3 luciferase reporter, at 10 µM, stronger effect = higher value
# [13] = measured here: cell density z-score
# [14] = measured here: nuclear c-Myc green intensity z-score
# [15] = measured here: nuclear pErk red intensity z-score, stronger effect = higher value
# Alpha-2C adrenergic receptor (Homo sapiens), sequence (P18825 whole entry, looked up): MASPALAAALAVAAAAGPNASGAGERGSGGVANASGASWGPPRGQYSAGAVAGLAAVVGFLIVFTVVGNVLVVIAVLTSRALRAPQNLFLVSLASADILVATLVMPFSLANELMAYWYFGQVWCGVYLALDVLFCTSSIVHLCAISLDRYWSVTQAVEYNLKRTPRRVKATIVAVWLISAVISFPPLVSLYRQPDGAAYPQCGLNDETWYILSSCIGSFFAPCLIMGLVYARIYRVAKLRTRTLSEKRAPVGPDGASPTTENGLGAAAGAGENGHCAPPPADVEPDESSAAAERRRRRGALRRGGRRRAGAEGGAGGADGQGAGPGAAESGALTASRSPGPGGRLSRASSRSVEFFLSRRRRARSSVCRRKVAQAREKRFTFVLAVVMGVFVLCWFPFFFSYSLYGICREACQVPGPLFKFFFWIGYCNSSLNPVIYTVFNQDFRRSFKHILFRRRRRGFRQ
# Dual specificity protein phosphatase 6 (Homo sapiens), sequence (Q16828 whole entry, looked up): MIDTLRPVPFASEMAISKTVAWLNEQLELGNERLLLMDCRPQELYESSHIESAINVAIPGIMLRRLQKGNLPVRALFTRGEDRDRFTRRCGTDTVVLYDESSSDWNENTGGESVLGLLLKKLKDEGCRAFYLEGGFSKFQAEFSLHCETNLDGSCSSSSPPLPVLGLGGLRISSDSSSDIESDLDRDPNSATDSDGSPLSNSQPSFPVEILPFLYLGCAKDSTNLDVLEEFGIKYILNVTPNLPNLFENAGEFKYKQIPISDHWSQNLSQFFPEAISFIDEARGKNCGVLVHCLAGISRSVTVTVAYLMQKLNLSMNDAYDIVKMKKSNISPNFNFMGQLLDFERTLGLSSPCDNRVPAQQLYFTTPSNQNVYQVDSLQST
# Voltage-gated potassium channel subunit beta-2 (Rattus norvegicus), sequence (P62483 whole entry, looked up): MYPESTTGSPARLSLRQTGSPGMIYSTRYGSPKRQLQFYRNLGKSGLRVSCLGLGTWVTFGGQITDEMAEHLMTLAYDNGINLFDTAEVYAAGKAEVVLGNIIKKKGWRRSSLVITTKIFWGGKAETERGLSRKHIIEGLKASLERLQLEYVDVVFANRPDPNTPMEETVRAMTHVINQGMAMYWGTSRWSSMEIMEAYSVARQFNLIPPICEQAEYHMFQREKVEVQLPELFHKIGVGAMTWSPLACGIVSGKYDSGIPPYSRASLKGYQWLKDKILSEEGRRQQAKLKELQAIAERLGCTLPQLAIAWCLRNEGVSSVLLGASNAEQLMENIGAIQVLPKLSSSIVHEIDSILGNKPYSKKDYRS
smiles,measurement,setting,value
CCNC(=O)N(C(=O)NCC)n1c(C)nnc1C,cell count,[1],615
same,inhibition,[1],-11.1% (inactive)
same,inhibition of aggregation,[2],16.9% (inactive)
same,nuclei count,[2],96.4%
same,inhibition,[3],28.7% (inactive)
same,nuclei count,[3],130%
same,z-score,[4]; [13],-1.98
same,z-score,[4]; [14],1.53
same,z-score,[4]; [15],-0.158
same,inhibition,[5],1.12% (inactive)
same,fluorescence slope,[6],-0.413 (inactive)
same,NADPH fluorescence slope,[7],-6e-05 (inactive)
same,slope,[8],0.00476 (inactive)
same,outcome,[9],inactive
same,inhibition,[10],11% (inactive)
same,inhibition,[11],9.47% (inactive)
same,inhibition,[12],14% (inactive)
CCCCOc1ccc(-c2nnc(N)s2)cc1,cell count,[1],634
same,inhibition,[1],-17.7% (inactive)
same,inhibition of aggregation,[2],-7.4% (inactive)
same,nuclei count,[2],104%
same,inhibition,[3],-23.7% (inactive)
same,nuclei count,[3],146%
same,z-score,[4]; [13],-0.283
same,z-score,[4]; [14],0.709
same,z-score,[4]; [15],0.136
same,inhibition,[5],-15% (inactive)
same,fluorescence slope,[6],-0.405 (inactive)
same,NADPH fluorescence slope,[7],-6.4e-05 (inactive)
same,slope,[8],0.00759 (inactive)
same,outcome,[9],inactive
same,inhibition,[10],2.26% (inactive)
same,inhibition,[11],-42.6% (inactive)
same,inhibition,[12],-89.4% (inactive)
CCN(CC)CCOC(=O)C1(C2CCCCC2)CCCCC1,cell count,[1],520
same,inhibition,[1],-11.3% (inactive)
same,inhibition of aggregation,[2],17.1% (inactive)
same,nuclei count,[2],96%
same,inhibition,[3],-57.3% (inactive)
same,nuclei count,[3],118%
same,z-score,[4]; [13],-0.235
same,z-score,[4]; [14],-0.682
same,z-score,[4]; [15],1.64
same,inhibition,[5],-6.41% (inactive)
same,fluorescence slope,[6],-0.494 (inactive)
same,NADPH fluorescence slope,[7],-5.1e-05 (inactive)
same,slope,[8],0.00415 (inactive)
same,outcome,[9],inactive
same,inhibition,[10],-2.13% (inactive) and -31% (inactive)
same,inhibition,[11],10.2% (inactive)
same,inhibition,[12],38.4% (inactive)
COc1ccc2nc(S(=O)Cc3ncc(C)c(OC)c3C)[nH]c2c1 (stereo not given),cell count,[1],542
same,inhibition,[1],1.6% (inactive)
same,inhibition of aggregation,[2],2.2% (inactive)
same,nuclei count,[2],97.5%
same,inhibition,[3],-24.2% (inactive)
same,nuclei count,[3],108%
same,z-score,[4]; [13],0.164
same,z-score,[4]; [14],1.22
same,z-score,[4]; [15],-0.909
same,inhibition,[5],25.7% (inactive)
same,fluorescence slope,[6],-0.449 (inactive)
same,NADPH fluorescence slope,[7],-7.2e-06 (inactive)
same,slope,[8],0.00367 (inactive)
same,outcome,[9],inactive
same,inhibition,[10],27% (inactive)
same,inhibition,[11],-9.53% (inactive)
same,inhibition,[12],-10.5% (inactive)
CN1CCc2c(sc3c2c(=O)n(-c2ccccc2)c2nnc(SCc4ccccc4)n32)C1,cell count,[1],562
same,inhibition,[1],-16.1% (inactive)
same,inhibition of aggregation,[2],8.3% (inactive)
same,nuclei count,[2],116%
same,inhibition,[3],-95.1% (inactive)
same,nuclei count,[3],142%
same,z-score,[4]; [13],0.865
same,z-score,[4]; [14],-2.08
same,z-score,[4]; [15],-0.239
same,inhibition,[5],3.66% (inactive)
same,fluorescence slope,[6],-0.563 (inactive)
same,NADPH fluorescence slope,[7],-1.4e-05 (inactive)
same,slope,[8],0.00449 (inactive)
same,outcome,[9],inactive
same,inhibition,[10],5.3% (inactive)
same,inhibition,[11],-12.4% (inactive)
same,inhibition,[12],98.5% (active)
COC(=O)[C@@H](N)Cc1ccc(O)cc1,cell count,[1],550
same,inhibition,[1],-6.9% (inactive)
same,inhibition of aggregation,[2],4.1% (inactive)
same,nuclei count,[2],91.1%
same,inhibition,[3],-9.7% (inactive)
same,nuclei count,[3],107%
same,z-score,[4]; [13],-0.0639
same,z-score,[4]; [14],0.189
same,z-score,[4]; [15],0.26
same,inhibition,[5],11.3% (inactive)
same,fluorescence slope,[6],-0.496 (inactive)
same,NADPH fluorescence slope,[7],-7.7e-05 (inactive)
same,slope,[8],0.00529 (inactive)
same,outcome,[9],inactive
same,inhibition,[10],15.2% (inactive)
same,inhibition,[11],15.4% (inactive)
same,inhibition,[12],27.7% (inactive)
Cc1cc(-c2ccc(F)cc2)nc2cc(C(N)=O)nn12,cell count,[1],567
same,inhibition,[1],-4% (inactive)
same,inhibition of aggregation,[2],8.1% (inactive)
same,nuclei count,[2],99.3%
same,inhibition,[3],14.3% (inactive)
same,nuclei count,[3],117%
same,z-score,[4]; [13],-0.951
same,z-score,[4]; [14],0.396
same,z-score,[4]; [15],-0.666
same,inhibition,[5],5.57% (inactive)
same,fluorescence slope,[6],-0.377 (inactive)
same,NADPH fluorescence slope,[7],-0.000109 (inactive)
same,slope,[8],0.00367 (inactive)
same,outcome,[9],inactive
same,inhibition,[10],13.5% (inactive)
same,inhibition,[11],-10.5% (inactive)
same,inhibition,[12],-21.7% (inactive)
COC(=O)C1=C(N)Oc2cc(C)[nH]c(=O)c2C1c1ccncc1 (stereo not given),cell count,[1],415
same,inhibition,[1],-3.5% (inactive)
same,inhibition of aggregation,[2],5.1% (inactive)
same,nuclei count,[2],99.8%
same,inhibition,[3],-70.4% (inactive)
same,nuclei count,[3],132%
same,z-score,[4]; [13],1.07
same,z-score,[4]; [14],-0.647
same,z-score,[4]; [15],-1.1
same,inhibition,[5],11.4% (inactive)
same,fluorescence slope,[6],-0.45 (inactive)
same,NADPH fluorescence slope,[7],-0.000119 (inactive)
same,slope,[8],0.00625 (inactive)
same,outcome,[9],inactive
same,inhibition,[10],35.9% (inactive)
same,inhibition,[11],22.8% (inactive)
same,inhibition,[12],38.8% (inactive)
CC(C)COc1nc2ccccc2nc1C(C#N)C(=O)NC1CCCCC1 (stereo not given),cell count,[1],342
same,inhibition,[1],-6.5% (inactive)
same,inhibition of aggregation,[2],11.7% (inactive)
same,nuclei count,[2],98.8%
same,inhibition,[3],-27.9% (inactive)
same,nuclei count,[3],133%
same,z-score,[4]; [13],0.00555
same,z-score,[4]; [14],0.614
same,z-score,[4]; [15],0.00363
same,inhibition,[5],-5.26% (inactive)
same,fluorescence slope,[6],-0.423 (inactive)
same,NADPH fluorescence slope,[7],-0.00013 (inactive)
same,slope,[8],0.00573 (inactive)
same,outcome,[9],inactive
same,inhibition,[10],9.16% (inactive)
same,inhibition,[11],13.4% (inactive)
same,inhibition,[12],8.92% (inactive)
CCCC(=O)O[C@]1(C(=O)CCl)[C@@H](C)C[C@H]2[C@@H]3CCC4=CC(=O)C=C[C@]4(C)[C@@]3(F)C(=O)C[C@@]21C,cell count,[1],614
same,inhibition,[1],-3.2% (inactive)
same,inhibition of aggregation,[2],-2.9% (inactive)
same,nuclei count,[2],63.4%
same,inhibition,[3],-61.7% (inactive)
same,nuclei count,[3],120%
same,z-score,[4]; [13],0.0825
same,z-score,[4]; [14],0.587
same,z-score,[4]; [15],-0.866
same,inhibition,[5],19.2% (inactive)
same,fluorescence slope,[6],-0.535 (inactive)
same,NADPH fluorescence slope,[7],-7e-05 (inactive)
same,slope,[8],0.00401 (inactive)
same,outcome,[9],inactive
same,inhibition,[10],47.7% (inactive)
same,inhibition,[11],-12.4% (inactive)
same,inhibition,[12],-5.01% (inactive)
